20 sequences from the OligoGym collection can be followed below.
Note: reference of the scale not given here.

In one test the target is QSOX1. Briefly: pooled miR-30 sensor sort-seq; sequence = guide strand. The note with it: shRNA.
TTCCGGAACAGCAGGTAGCAAG: the sensor-assay potency score (higher = more potent) was -1.46.
Regarding TACTCTTCGTTATTTCTCGCAA, the sensor-assay potency score (higher = more potent) is -0.156.
On the same count and under the same terms, the result for TTTGTGCTGGGACAGGTCCAGA reads -1.47; that for TTGTGGCTAGACCAGAGCCAGA, -1.92.
Still for that read-out and setting: the value for TTGAAGTCTCTGCAGACTGCAC was -0.833; that for TACATTTTGCCGAGCTGCCTGC was -0.913.
Same read-out and setting: the value for TTGAAGAACCTCACAGTCGGGA was 0.0825.
Sequence TAAGCGGTATAGAAGGACCTGG had a sensor-assay potency score (higher = more potent) of -0.156.
The same measure, in the same setting: the value for TTATTTCTCGCAAAGAATCCAT was -0.0879.
On the same count and under the same terms, the value for TAGCGCAGTCTCGGCAGCCGAA was -1.38.
On the same count and under the same terms, the result for TATTTCTCGCAAAGAATCCATC reads -1.27.

In another test the target is RAB11A. The test is described as above. The note with it: shRNA.
Take TTATAGCTCGATATCGCTCTTG: the sensor-assay potency score (higher = more potent) was -0.642.
The sequence TATAGCTCGATATCGCTCTTGC registered a sensor-assay potency score (higher = more potent) of 0.186.
Same read-out and setting: the value for TTTCAATGAATGACAAACCATT was -1.27; that for TACATTTGTAGAGTCTAGGGCC was 0.146; that for TATATTTAAATCTCAGACCTGG was 0.396.
Same read-out and setting: the value for TATTGTTTTTCCATCAACCTGG was 0.22.
The same measure, in the same setting: the result for TTCATCTGTAGGAACTGCCCTG reads 0.239; that for ATGAATAGGAACCACATTGTTG, -1.36; that for TTGTCTGAAAAGCAGCTTCTAC, -1.05.
